In experiment [1] the target is PU.1 (IVT) (UniProt P17947 1-270). Description: protein-binding microarray (PBM); 20 mM HEPES pH 7.9, 100 mM NaCl, 1 mM DTT, 0.2 mg/mL BSA, 0.02% Triton X-100, 2% milk, 0.4 mg/mL salmon testes DNA; 1 h; temperature not stated; high values mean tight binding. As to conditions: dsDNA, one strand shown. A digest of the protocol: (§1)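 Untagged full-length PU.1 was produced by coupled human in vitro transcription/translation and incubated for 1 h on custom double-stranded DNA microarrays in HEPES pH 7.9 containing 100 mM NaCl, 2% milk and salmon testes DNA. Each array carried 20-bp genomic sites and single-nucleotide variants, with 10 probes per site (5 per orientation). Bound protein was detected with anti-PU.1 followed by a fluorescent secondary antibody. Binding values are z-scores calculated from scanned fluorescence after linear-regression normalisation.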

The target is the same in experiment [2]. Described as above. The conditions noted are these: dsDNA, one strand shown. Put shortly: as §1
The source holds these as a separate data set.

Whole data set: some 3,700 sequences, median “z-score” near 4, cut for the highest 2% near 8.4. The full list was thinned out, with the highest values kept by preference.

As for “GCCTAGCACAAAATGAGGAAGTGAACAAAGTGCTAGGTCTTGATTCGCTTGACGCTGCTG”, in the experiment with PU.1 (IVT) [1], the binding signal came out at 8.02 z-score. In the case of “GCCTAGCACAAAATGAGGAAGTGCATTGAGTGCTAGGTCTTGATTCGCTTGACGCTGCTG”, the binding signal in the experiment with PU.1 (IVT) [1] was found to be 8.07 z-score. On the same count and under the same terms, as for “GCCTAGCACAAATAGAGGAAGTGGAATGGGTGCTAGGTCTTGATTCGCTTGACGCTGCTG”, the figure is 7.2 z-score. Sequence “GCCTAGCACACAATGAGGAAGTGCTGGCCGTGCTAGGTCTTGATTCGCTTGACGCTGCTG” had a binding signal with PU.1 (IVT) [2] of 6.19 z-score. Sequence “GCCTAGCACTAAAGGAGGAATTGAAACCAGTGCTAGGTCTTGATTCGCTTGACGCTGCTG” had a binding signal with PU.1 (IVT) [1] of 1.22 z-score. With “GCCTAGCACGCCAGGAGGAAGTGGAAATGGTGCTAGGTCTTGATTCGCTTGACGCTGCTG”, in the experiment with PU.1 (IVT) [1], the binding signal was found to be 4.22 z-score.

“GCCTAGCACGACAAGAGGAAGTGCAAGATGTGCTAGGTCTTGATTCGCTTGACGCTGCTG” had a binding signal with PU.1 (IVT) [1] of 4.87 z-score. For the sequence “GCCTAGCACATATGGAGGAAGTGGAACCCGTGCTAGGTCTTGATTCGCTTGACGCTGCTG”, the binding signal with PU.1 (IVT) [1] worked out at 3.92 z-score. Turning to “GCCTAGCACCTGCCAGGGAAGTGTAAGCAGTGCTAGGTCTTGATTCGCTTGACGCTGCTG”, the binding signal in the experiment with PU.1 (IVT) [2] turned out to be 0.66 z-score. In the experiment with PU.1 (IVT) [2], “GCCTAGCACAAAAAGAAGAAGTGGGGCTTGTGCTAGGTCTTGATTCGCTTGACGCTGCTG” had a binding signal of 4.26 z-score.

As for “GCCTAGCACTGAAAGGGGAAGTCTTTTTAGTGCTAGGTCTTGATTCGCTTGACGCTGCTG”, the binding signal in the experiment with PU.1 (IVT) [1] came out at 6.55 z-score. As for “GCCTAGCACAAAATGAGGAAGTGCTGGCAGTGCTAGGTCTTGATTCGCTTGACGCTGCTG”, the binding signal with PU.1 (IVT) [1] was 8.14 z-score.

“GCCTAGCACAAAATGAGGAAGTGGAAGGGGTGCTAGGTCTTGATTCGCTTGACGCTGCTG” came in with a binding signal with PU.1 (IVT) [1] of 8.15 z-score. As to “GCCTAGCACAAAATGAGGAAGTGGCTTTGGTGCTAGGTCTTGATTCGCTTGACGCTGCTG”, in the experiment with PU.1 (IVT) [1], the binding signal was 8.37 z-score.

“GCCTAGCACTAAATGAGGAAGTGTGCTGTGTGCTAGGTCTTGATTCGCTTGACGCTGCTG” had a binding signal with PU.1 (IVT) [1] of 7.74 z-score. In turn, “GCCTAGCACAAAAAAAGGAAGTGGACCGTGTGCTAGGTCTTGATTCGCTTGACGCTGCTG” gave a binding signal in the experiment with PU.1 (IVT) [2] of 6.55 z-score. “GCCTAGCACAAGATGAGGAAGTGAGTGTAGTGCTAGGTCTTGATTCGCTTGACGCTGCTG”: in the experiment with PU.1 (IVT) [2], the binding signal is 6.13 z-score. For “GCCTAGCACAAAAAAAGGAAGTGATAGCCGTGCTAGGTCTTGATTCGCTTGACGCTGCTG”, the binding signal in the experiment with PU.1 (IVT) [2] came out at 6.5 z-score. Regarding “GCCTAGCACAAAAAGAGGAAGTGATGAGTGTGCTAGGTCTTGATTCGCTTGACGCTGCTG”, in the experiment with PU.1 (IVT) [1], the binding signal came out at 8.92 z-score. The same measure, in the same setting: the same measure for “GCCTAGCACAAAAAGAGGAAGTCAGTTTGGTGCTAGGTCTTGATTCGCTTGACGCTGCTG”: 8.4 z-score; for “GCCTAGCACAAAGAGAGGAAGTACAGTTTGTGCTAGGTCTTGATTCGCTTGACGCTGCTG”: 5.35 z-score.

The sequence “GCCTAGCACGAAAAGAGGAAGTGTGAGACGTGCTAGGTCTTGATTCGCTTGACGCTGCTG” gave a binding signal in the experiment with PU.1 (IVT) [1] of 7.97 z-score. “GCCTAGCACAAAAAGAGGAAGTCTGGTGTGTGCTAGGTCTTGATTCGCTTGACGCTGCTG” came in with a binding signal in the experiment with PU.1 (IVT) [1] of 8.02 z-score. The same measure, in the same setting: as for “GCCTAGCACAAGAAGAGGAAGTGAGTGCTGTGCTAGGTCTTGATTCGCTTGACGCTGCTG”, the figure is 7.09 z-score; as for “GCCTAGCACGAAAAGAGGAAGTGTGAGATGTGCTAGGTCTTGATTCGCTTGACGCTGCTG”, 8.2 z-score.

As for “GCCTAGCACAAAAAGAGGAAGTGATGACCGTGCTAGGTCTTGATTCGCTTGACGCTGCTG”, in the experiment with PU.1 (IVT) [1], the binding signal turned out to be 8.84 z-score. In the case of “GCCTAGCACGAAAAGAGGAAGTGAGATGTGTGCTAGGTCTTGATTCGCTTGACGCTGCTG”, the binding signal in the experiment with PU.1 (IVT) [1] amounted to 8.73 z-score.

Consider “GCCTAGCACTTAATGAGGAAGTGCTGTCAGTGCTAGGTCTTGATTCGCTTGACGCTGCTG”, for which the binding signal with PU.1 (IVT) [1] is 6.5 z-score. “GCCTAGCACTAGATGAGGAAGTACTGTGCGTGCTAGGTCTTGATTCGCTTGACGCTGCTG” yielded a binding signal with PU.1 (IVT) [2] of 6.57 z-score. In turn, “GCCTAGCACTTTAACAGGAAGTGAAACCAGTGCTAGGTCTTGATTCGCTTGACGCTGCTG” had a binding signal with PU.1 (IVT) [2] of 4.61 z-score.

Take “GCCTAGCACCAAAAAGGGAAGTGGGTTGAGTGCTAGGTCTTGATTCGCTTGACGCTGCTG”: in the experiment with PU.1 (IVT) [1], the binding signal is 7.02 z-score.

The sequence “GCCTAGCACTGAAACAGGAAGTGAGACCAGTGCTAGGTCTTGATTCGCTTGACGCTGCTG” showed a binding signal with PU.1 (IVT) [1] of 6.68 z-score.

For “GCCTAGCACGGAATAGGGAAGTGAAACTGGTGCTAGGTCTTGATTCGCTTGACGCTGCTG”, the binding signal with PU.1 (IVT) [2] came to 6.68 z-score.

Take “GCCTAGCACGAAAAGGGGAACTGAAACTAGTGCTAGGTCTTGATTCGCTTGACGCTGCTG”: the binding signal in the experiment with PU.1 (IVT) [1] turned out to be 6.15 z-score.

“GCCTAGCACAAAAGGAGGAAGTGAAAGTAGTGCTAGGTCTTGATTCGCTTGACGCTGCTG”: the binding signal with PU.1 (IVT) [1] amounted to 6.69 z-score. On the same count and under the same terms, as for “GCCTAGCACAAAAAGAGGAAGTGGGGGAGGTGCTAGGTCTTGATTCGCTTGACGCTGCTG”, the figure is 8.59 z-score.

Sequence “GCCTAGCACAAAAAGAGGAAGTGCCCTGTGTGCTAGGTCTTGATTCGCTTGACGCTGCTG” showed a binding signal with PU.1 (IVT) [1] of 8.56 z-score. For “GCCTAGCACAAAAGGAGGAAGTGATCCCTGTGCTAGGTCTTGATTCGCTTGACGCTGCTG”, the binding signal with PU.1 (IVT) [1] was 6.77 z-score. The same measure, in the same setting: the same measure for “GCCTAGCACAAAGAAAGGAAGTGGCCTGTGTGCTAGGTCTTGATTCGCTTGACGCTGCTG”: 2.71 z-score. As for “GCCTAGCACAAAAAGAGGAAGAGGAGGAGGTGCTAGGTCTTGATTCGCTTGACGCTGCTG”, in the experiment with PU.1 (IVT) [2], the binding signal was 5.1 z-score.

In the experiment with PU.1 (IVT) [2], “GCCTAGCACAAAAAAAGGAAGTGAGAGCTGTGCTAGGTCTTGATTCGCTTGACGCTGCTG” showed a binding signal of 6.29 z-score. In the experiment with PU.1 (IVT) [1], “GCCTAGCACAAAAAGAGGAAGTGCACAAGGTGCTAGGTCTTGATTCGCTTGACGCTGCTG” yielded a binding signal of 8.64 z-score. Turning to “GCCTAGCACAAAAAGAGGAAGTGAGCTTAGTGCTAGGTCTTGATTCGCTTGACGCTGCTG”, the binding signal with PU.1 (IVT) [1] is 8.51 z-score. On to “GCCTAGCACAAAAGGAGGAAGTGGGGGGAGTGCTAGGTCTTGATTCGCTTGACGCTGCTG”, for which the binding signal with PU.1 (IVT) [2] was 6.01 z-score. Still for that read-out and setting: the same measure for “GCCTAGCACAAAAAGAGGAAGGGGAAGAAGTGCTAGGTCTTGATTCGCTTGACGCTGCTG”: 6.26 z-score. For the sequence “GCCTAGCACAAAAAAGAGAAGTGGGGGAAGTGCTAGGTCTTGATTCGCTTGACGCTGCTG”, the binding signal in the experiment with PU.1 (IVT) [1] is 5.77 z-score.

For the origin of these results see article PMC6451091, “NextPBM: a platform to study cell-specific transcription factor binding and cooperativity”.
